Experimental data taken from PubChem BioAssay AID689 (Sanford-Burnham Center for Chemical Genomics, 2007).
About 80 (0.1%) of roughly 62,000 compounds were called active. These entries were drawn from the full list. Measured potencies and affinities stand elsewhere. A number with no mark means an inactive call. No rule for the calls is given here.

Each compound was assayed against Ephrin type-A receptor 4 (Mus musculus) (UniProt Q03137) (assay: EphA4 ligand-binding antagonists – biochemical, colorimetric, mouse EphA4, primary screen (AID 689)). Conditions: EphA4-AP binding to KYL peptide, pNPP A405, at 10 µM, hits give high values.
Ephrin type-A receptor 4 (Mus musculus), sequence (Q03137 whole entry, looked up): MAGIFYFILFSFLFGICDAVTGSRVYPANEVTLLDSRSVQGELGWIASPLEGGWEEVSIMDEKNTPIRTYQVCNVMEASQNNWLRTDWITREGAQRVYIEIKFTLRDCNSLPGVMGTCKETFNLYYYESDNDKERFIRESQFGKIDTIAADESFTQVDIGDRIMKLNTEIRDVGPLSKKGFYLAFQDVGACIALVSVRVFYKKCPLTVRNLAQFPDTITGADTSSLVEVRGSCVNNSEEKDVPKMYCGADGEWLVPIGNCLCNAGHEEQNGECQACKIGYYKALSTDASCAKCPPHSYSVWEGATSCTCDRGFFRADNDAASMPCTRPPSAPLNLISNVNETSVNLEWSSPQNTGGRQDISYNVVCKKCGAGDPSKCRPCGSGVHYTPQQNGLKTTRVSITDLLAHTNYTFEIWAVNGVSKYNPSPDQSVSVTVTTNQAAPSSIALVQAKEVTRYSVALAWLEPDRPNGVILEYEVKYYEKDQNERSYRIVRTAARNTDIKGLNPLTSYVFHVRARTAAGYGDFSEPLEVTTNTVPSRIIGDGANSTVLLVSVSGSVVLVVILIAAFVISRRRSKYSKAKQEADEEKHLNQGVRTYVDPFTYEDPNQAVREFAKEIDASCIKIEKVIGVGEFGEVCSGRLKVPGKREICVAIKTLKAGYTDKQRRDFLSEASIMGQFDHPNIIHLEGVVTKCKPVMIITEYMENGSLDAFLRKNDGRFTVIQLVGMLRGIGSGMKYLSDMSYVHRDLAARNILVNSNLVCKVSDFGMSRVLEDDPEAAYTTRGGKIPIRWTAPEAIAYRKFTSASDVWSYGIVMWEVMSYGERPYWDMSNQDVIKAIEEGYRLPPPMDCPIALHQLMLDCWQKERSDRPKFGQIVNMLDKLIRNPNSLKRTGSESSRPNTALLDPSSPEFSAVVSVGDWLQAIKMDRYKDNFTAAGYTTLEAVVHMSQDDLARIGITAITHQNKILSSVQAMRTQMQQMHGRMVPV

| SMILES | inhibition |
| --- | --- |
| O=C(NCCOc1ccccc1F)c1cccc2ccccc12 | -0.6% [this sample at 5 µg/mL] |
| COC(=O)c1ccc(Cn2cnc3c(cnn3-c3ccc(F)cc3)c2=O)o1 | 9.4% |
| Cc1ccc(/C=C/C2=Cc3c(sc(NC(=O)CSc4n[nH]c(N)n4)c3C#N)C(C)(C)C2)o1 | 44.8% |
| CCOc1ccc(NC(=O)CSc2nc(C)c3c(c2C#N)CCCC3)cc1 | -14.6% |
| Cc1ccc(OCc2nnc(SCC(=O)Nc3sc(C)c(C)c3C#N)n2C)cc1 | -5.2% |
| Cc1sc(NC(=O)CSc2nnc(C)c(=O)[nH]2)c(C#N)c1C | -25.1% |
| COc1cc(C2N(c3ccc(Cl)c(Cl)c3)C(=O)C3CCCN32)cc(OC)c1OC (configuration not stated) | -1.5% |
| O=C(NC1CCCCCCC1)C1CCCN(S(=O)(=O)c2cnc[nH]2)C1 (configuration not stated) | -3.1% |
| COc1ccc(C)cc1NC(=O)C1CC(=O)N(Cc2ccco2)C1 (configuration not stated) | -16.4% |
| O=C1CCCC2=C1C(c1cccs1)Nc1ccc3ncccc3c12 (configuration not stated) | -5.1% |
| O=C1CCCC2=C1C(c1ccco1)Nc1ccc(C(=O)c3ccccc3)cc1N2 (configuration not stated) | -4.7% |
| CC1(C)N=C(c2ccc(Cl)cc2Cl)C(=O)N1 | -8.8% |
| CCOc1ccccc1NC(=S)N1CCC(NC(=O)NC23CC4CC(CC(C4)C2)C3)CC1 | -4.6% |
| O=C(c1ccc2c(c1)OCO2)N1CCC(CN2C(=O)c3cccc4cccc(c34)C2=O)CC1 | -13.5% [this sample at 5 µg/mL] |
| Cc1ccc2nc(NC3=NCN(Cc4ccccc4)CN3)nc(C)c2c1 | 1.1% |
| O=C1/C(=C\c2ccc(-c3ccccc3Cl)o2)SC(=S)N1Cc1ccccc1 | 18.2% [this sample at 5 µg/mL] |
| CN1C(=O)/C(=C2\SC(=S)N(CC3CCCO3)C2=O)c2ccccc21 (configuration not stated) | -3.2% |
| Cc1ccccc1OCC(=O)Nc1ccc2c(c1)Cc1ccccc1-2 | -9.2% |
| Cc1c(NC(=S)N/N=C/c2ccc(O)cc2)c(=O)n(-c2ccccc2)n1C | -1.6% |
| Cc1c(NC(=O)CC(=O)Nc2c(C)n(C)n(-c3ccccc3)c2=O)c(=O)n(-c2ccccc2)n1C | 0.3% |
| COc1ccccc1-c1nnc2n1N=C(c1ccc(O)c(O)c1)CS2 | -9.2% |
| COc1cc(/C=c2\sc3nc4ccccc4n3c2=O)ccc1OS(=O)(=O)c1ccccc1 | 10.7% [this sample at 5 µg/mL] |

| SMILES | inhibition |
| --- | --- |
| COc1cc(/C=c2\sc3nc4ccccc4n3c2=O)ccc1OCCOc1ccccc1 | -2.3% [this sample at 5 µg/mL] |
| COCCNC(=O)CN(C(=O)CCC(=O)Nc1nccs1)c1ccccc1OC | -10.3% |
| CN1/C(=C\C=[N+](C)c2ccccc2)C(C)(C)c2ccccc21 | -36.4% |
| CCN1C(=O)/C(=C\c2cccc(C)c2)SC1=S | -1.5% [this sample at 5 µg/mL] |
| CCN1C(=O)/C(=C/C=C2/SCCN2C)SC1=S | -7.6% |
| CN1/C(=C\C=Nc2ccccc2)C(C)(C)c2ccccc21 | 4% |
| COc1ccc(C(=O)NCCCn2ccnc2)cc1 | 3% |
| O=C(Nc1ccccc1)N1CCC(C(=O)N2CCN(S(=O)(=O)c3cccc(F)c3)CC2)CC1 | -6.6% |
| COc1ccc(OC)c(NC(=O)CN(c2ccccc2)S(=O)(=O)c2ccccc2[N+](=O)[O-])c1 | -12.2% [this sample at 5 µg/mL] |
| CCOC(=O)C1CCCN(C(=O)COc2ccccc2O)C1 (configuration not stated) | -0.6% |
| COCCN(Cc1cc2cc3c(cc2nc1Cl)OCO3)C(=O)Nc1ccccc1OC | -13.8% |
| CCN(CC)CCCN(Cc1cc2cc3c(cc2[nH]c1=O)OCCO3)C(=O)Nc1ccc(F)cc1 | 9.2% |
| Cc1ccc(-n2ncnc2-c2cccc(Cl)c2)cc1Cl | 0.3% [this sample at 5 µg/mL] |
| COc1ccccc1-c1c(C(F)(F)F)oc2c(CN3CCCC3)c(O)ccc2c1=O | -1.3% [this sample at 5 µg/mL] |
| CCCSC1=N/C(=C\c2ccsc2)C(=O)S1 | -0.1% |
| O=C1SC(c2ccccc2)=N/C1=C/c1ccco1 | -12.4% |
| COc1ccc(-c2nnc3n2N=C(C)CS3)cc1OC | -3.7% |
| CCC(CC)COC(=O)C(C#N)c1nc2ccccc2nc1N1CCOCC1 (configuration not stated) | 48.9% |
| COCCOC(=O)C(C#N)c1nc2ccccc2nc1N1CCCC1 (configuration not stated) | 20.7% |
| N#CC(C(=O)OC1CCCCC1)c1nc2ccccc2nc1N1CCOCC1 (configuration not stated) | -17.3% |
| CC1CCN(c2nc3ccccc3nc2C(C#N)C(=O)OC2CCCCC2)CC1 (configuration not stated) | 42.2% |
| C=CCN1C(=O)[C@]2(c3ccccc31)C1CCCC=C1C(C#N)=C(N)C2(C#N)C#N (some centres not stated) | -6.6% |

| SMILES | inhibition |
| --- | --- |
| CC(=O)Nc1ccc(S(=O)(=O)N2CCN(C34CC5CC(CC(C5)C3)C4)CC2)cc1 | -1.8% |
| COc1ccc(C(CC(=O)Nc2ccc(F)cc2)c2ccccc2)cc1 (configuration not stated) | -16.8% |
| O=C(CSc1nnc(-c2ccc(S(=O)(=O)N3CCOCC3)cc2)o1)c1ccccc1F | -15.3% |
| CCOC(=O)c1c(NC(C)=O)sc2c1CCCNC2=O | 12.2% |
| CCCCC(=O)Nc1sc2c(c1C(=O)OCC)CCC(C=O)=C2Cl | -6.4% |
| CC(C)OP(=O)(c1ccc(N(C)C)cc1)C(O)c1ccncc1 (configuration not stated) | -19.9% |
| COc1ccc(N2CCN(C(=O)c3csc4ccccc34)CC2)cc1 | -8.7% |
| Cc1ccc(S(=O)(=O)N(Cc2ccccc2)c2ccccc2C(=O)NCc2ccc(Cl)cc2)cc1 | 22% [this sample at 5 µg/mL] |
| Cc1ccc2cc(C#N)c(N3CCCN(C(=O)C4CCCO4)CC3)nc2c1 (configuration not stated) | 2.7% |
| COc1cc(C(=O)N2CCCN(c3nc4cc(C)ccc4cc3C#N)CC2)cc(OC)c1OC | 1.5% |
| CCOc1ccc2oc(C)c(C(=O)OC(C)C)c2c1 | -14.8% [this sample at 5 µg/mL] |
| O=S(=O)(c1ccc(Cl)cc1)N1CCN(c2ccccn2)CC1 | 11% [this sample at 5 µg/mL] |
| Cc1cc([N+](=O)[O-])nn1CC(=O)NNC(=S)Nc1ccc(Cl)cc1 | -10.8% |
| COc1ccc(N2Cc3cccc(C(=O)N4CCOCC4)c3C2=O)cc1 | 7.2% |
| COc1ccc(N2Cc3cccc(C(=O)N4CCN(C(=O)c5ccco5)CC4)c3C2=O)cc1 | 11.2% |
| Cn1c(SCC(=O)N2CCOCC2)nc2cccnc21 | 2.2% |
| O=C(OCc1ccccc1)Sc1nnc(-c2ccc(Br)cc2)o1 | -5.7% [this sample at 5 µg/mL] |
| CCOC(=O)CSc1nnc(-c2ccc(Br)cc2)o1 | 5.7% [this sample at 5 µg/mL] |
| Cc1cc2c(ccc3[nH]onc32)n1 | 16.7% |
| O=C1OC(c2ccccc2)=N/C1=C\N1CCCCC1 | -17.4% |
| CN(C)/C(CN1CCOCC1)=C1\N=C(c2ccccc2)OC1=O | -14% |
| CC1=NN(c2ccccc2)C(=O)/C1=C/c1cc2cc(C)ccc2nc1N1CCCCC1 | 5.3% |

| SMILES | inhibition |
| --- | --- |
| Cc1ccc(C2=N/C(=C\N3CCCCC3)C(=O)O2)cc1 | -3.3% |
| CCn1c(SCC(=O)OC(C)C)nnc1-c1cccc(Cl)c1 | -13.7% |
| C=CCNC(=O)c1ccc(N2C(=O)c3ccccc3C2=O)cc1 | -9.3% [this sample at 5 µg/mL] |
| CCOC(=O)N1CCN(C(=O)CSCc2nc(-c3ccccc3C)oc2C)CC1 | 7.2% |
| CCOc1ccc(N(CC(=O)Nc2ccc3c(c2)OCCO3)S(=O)(=O)c2c(C)noc2C)cc1 | -0.5% |
| O=C(C/C=N\OCc1c(Cl)cccc1Cl)Oc1ccc(Cl)cc1Cl | -11.4% |
| Nc1ccc(NC(=O)c2ccccc2)c2c1C(=O)c1ccccc1C2=O | -5.6% |
| Nc1ccc2c(c1)C(=O)C(=O)c1ccccc1-2 | -16.9% |
| CC1CN(CC(=O)N2CCc3[nH]c4ccccc4c3C2)CC(C)O1 (configuration not stated) | -14.2% |
| CC(N=c1ccccn1C(=O)Nc1ccc(Cl)cc1)c1ccco1 (configuration not stated) | 6.6% |
| CN(C)c1ccc(N=Cc2nc(-c3ccccc3)oc2O)cc1 | -7.6% |
| Oc1oc(-c2ccccc2)nc1C=Nc1ccccc1 | 1% |
| COc1ccc(C2C(C(=O)OCC(=O)N3CCCCC3)CCC(=O)N2c2ccc(OC)cc2)cc1 (configuration not stated) | -9.6% |
| COc1cc(NC(=O)c2ccc(NS(=O)(=O)c3c(C)noc3C)cc2)cc(OC)c1 | -7.5% |
| Cc1ccccc1NC(=O)CSc1nnc(-c2ccco2)c(-c2ccco2)n1 | 32.3% |
| O=C(CSc1nnc(-c2ccco2)c(-c2ccco2)n1)Nc1ccccc1 | 41.7% |
| CS(=O)(=O)N1CCN(Cc2ccc(Cl)cc2)CC1 | -10.7% [this sample at 5 µg/mL] |
| CC(C(=O)O)N1C(=O)/C(=C/c2ccc([N+](=O)[O-])cc2)SC1=S (configuration not stated) | 3.4% [this sample at 5 µg/mL] |
| CC(C)C(C(=O)O)N1C(=O)/C(=C/c2ccc3c(c2)OCO3)SC1=S (configuration not stated) | -2% [this sample at 5 µg/mL] |
| CC(C(=O)O)N1C(=O)/C(=C/c2ccc3c(c2)OCO3)SC1=S (configuration not stated) | 0.6% [this sample at 5 µg/mL] |
| CC(C)CN1C(=O)/C(=C/c2ccco2)SC1=S | 30.2% [this sample at 5 µg/mL] |
